The source of these data is PubChem BioAssay AID1508622 (National Center for Advancing Translational Sciences (NCATS), 2021).

Activity calls are given as the source filed them. Where a call stands in place of a potency, no number is given. The call rests on the fitted dose curve; in most records, active means well fitted activation curve with a large enough effect; inconclusive means small, poorly fitted or top-dose-only effect; inactive means no such curve, though single readings can be large or run the other way.
Potency means the concentration at half of the fitted maximal effect.

This assay is described as follows: Confirmatory qHTS for Identification of Small Molecule Activators of Huntingtin-Antisense Promoter Activity. The conditions noted are these: HEK293 HTT-AS promoter firefly luciferase reporter, 24 h; series mostly up to 57.5 µM. In a few lines:
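Activity normalized between vehicle control (0%) and zero RLU (-100%) from firefly luminescence (Dual-Glo). Compounds, up to 57.5 uM final, incubated 24 h at 37C on HEK293 reporter cells plated 24 h earlier.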
Turning to `COc1ccc(-c2nc3cc(NC(=O)Cc4ccc(Cl)cc4)ccc3o2)cc1OC`, the Potency entry is “inactive”.

Consider `COc1cccc(C(=O)NCCSc2c(-c3ccc(F)cc3)[nH]c3ccccc23)c1OC`, for which the Potency entry was “inactive”.

In the case of `CCOc1ccc(S(=O)(=O)NCCc2sc3nc(-c4ccc(C)cc4)nn3c2C)cc1`, the Potency entry was “inactive”.

For the compound `O=C(Nc1ccc(F)c(Cl)c1)C1CCN(S(=O)(=O)c2ccc3c(c2)CCCN3C(=O)C2CCC2)CC1`, the Potency result is “inactive”.

Consider `COc1ccc(OC)c(CNS(=O)(=O)c2ccc3[nH]c4c(c3c2)CCCCC4)c1`, for which the Potency entry was “inactive”.

With `COc1ccc(CCNC(=O)c2ccc3nc(Cc4ccccc4)oc3c2)cc1OC`, the Potency entry was “inactive”.

For the compound `CC(=O)N1CCCc2cc(S(=O)(=O)N3CCN(c4ccccc4F)CC3)ccc21`, the Potency entry was “inactive”.

For the compound `CC(C)(C)OC(=O)N1CCC(c2c(C(=O)N3CCC(c4ccccc4)C3)cnn2-c2ccc(Cl)cc2)CC1` (centres undefined), the Potency result is “inactive”.

As to `CCN(c1ncnc2c1cnn2-c1cc(Cl)ccc1C)C1CCCCC1`, the Potency entry was “inactive”.

Consider `CC1CCCCN1C(=O)CSc1nc2ccccc2nc1Cc1ccc(Cl)cc1` (centres undefined), for which the Potency result was “inactive”.

As for `Cc1cc(C)cc(NC(=O)Nc2cccs2)c1`, the Potency was 3.38 µM (active).

As to `CC1Cc2cc(S(=O)(=O)NCc3ccccc3Cl)ccc2N1C(=O)C1CCC1` (centres undefined), the Potency entry is “inactive”.

`CCOCCCNC(=O)c1c[nH]c2ccc(S(=O)(=O)N(C)c3ccc(Cl)cc3F)cc2c1=O`: the Potency result is “inactive”.

For `CC(C)c1ccc(Nc2c(-c3ccccn3)nc3ccccn23)cc1`, the Potency entry is “inactive”.

On to `COc1cc(NC(=O)CSc2nc3nc(C)c(Cc4ccc(C)cc4)c(C)n3n2)cc(OC)c1`, for which the Potency entry was “inactive”.

Consider `Cc1cccc(-n2nc(C)c(C(=O)N3CCN(c4ccccc4)CC3)c2-n2cccc2)c1`, for which the Potency result was “inactive”.

`Cc1cccc(N2CCN(S(=O)(=O)c3ccc4c(c3)CCCN4C(=O)C3CCC3)CC2)c1C`: the Potency entry was “inactive”.

For `COc1ccc2c(c1)CCc1c(C(=O)Nc3c(C)nn(Cc4ccccc4C)c3C)noc1-2`, the Potency result was “inactive”.

For `Cc1ccc(CN2CCCn3nc(C(=O)NCc4cc(C)ccc4C)cc3C2=O)cc1`, the Potency result is “inactive”.

As for `CCc1ccc(NC(=O)c2ccc(F)c(S(=O)(=O)NCc3ccc(Cl)c(Cl)c3)c2)cc1`, the Potency entry was “inactive”.

On to `CC1Cc2cc(S(=O)(=O)NCc3ccc(F)cc3)ccc2N1C(=O)C1CCC1` (centres undefined), for which the Potency entry was “inactive”.

For the compound `COc1ccc(-c2noc(N3CCN(c4cccc(C)c4C)CC3)n2)cc1OC`, the Potency entry is “inactive”.

With `Cc1cccc(N2CCN(S(=O)(=O)c3cc(C(=O)Nc4ccc(Oc5ccccc5)cc4)ccc3F)CC2C)c1` (centres undefined), the Potency result is “inactive”.

Consider `CCCCN(C)C(=O)C1CCC(CNS(=O)(=O)c2ccc(Cl)cc2)CC1` (centres undefined), for which the Potency result was “inactive”.

For the compound `Cn1c(=O)n(C)c2cc(NS(=O)(=O)c3ccccc3)c(NCc3ccccc3)cc21`, the Potency entry was “inactive”.

As for `COc1ccc(CNC(=O)c2cccc(N3CCCS3(=O)=O)c2)cc1OC`, the Potency result is “inactive”.

Regarding `Cc1cc(-c2ccc(S(=O)(=O)Nc3cccc(C)c3C)s2)on1`, the Potency entry was “inactive”.

With `Cc1ccccc1-c1ccnc2c(-c3ccc(F)cc3)c(C)nn12`, the Potency entry is “inactive”.

In the case of `O=C(NCC(c1ccccc1)c1ccccc1)c1nn(-c2ccccc2F)nc1CO`, the Potency entry was “inactive”.

On to `COc1ccc(CNC(=O)c2oc3c(c2C)-c2nn(Cc4ccccc4Cl)cc2CC3)cc1`, for which the Potency entry was “inactive”.

Take `O=C(Nc1ccccc1)C1CCN(S(=O)(=O)c2ccc3[nH]c4c(c3c2)CCCCC4)CC1`: the Potency entry is “inactive”.

With `O=C(Nc1ccc(Br)cc1)c1ccc(F)c(S(=O)(=O)NC2CCCCCC2)c1`, the Potency result is “inactive”.

Turning to `Cc1cccc(NC(=O)Cc2ccc(-n3c(C)nc4cccnc43)cc2)c1C`, the Potency entry was “inactive”.

On to `COc1ccc(C(=O)NCC(c2cccnc2)N2CCN(c3ccc(F)cc3)CC2)cc1` (centres undefined), for which the Potency entry was “inactive”.

On to `CCc1ccc(NC(=O)c2ccc(F)c(S(=O)(=O)N3CCN(c4cc(C)ccc4C)CC3)c2)cc1`, for which the Potency entry is “inactive”.

Regarding `COC(=O)c1ccccc1NC(=O)Cn1nc(C(F)(F)F)c2c1CCCC2`, the Potency result was “inactive”.

With `CCNc1nc2c(c(=O)n(C)c(=O)n2C)n1Cc1ccc(F)cc1`, the Potency entry was “inactive”.

As for `CC1CCN(C(=O)CSc2nnc(NC(=O)Nc3ccccc3)s2)CC1`, the Potency result was “inactive”.

Turning to `CCOc1ccc(OC(=O)c2c(-c3ccccc3Cl)noc2C)cc1`, the Potency result is “inactive”.
